The list is not random: actives were taken first. Their share in the collection is about 3.6%.
HSP90 refold inh – HSP90 inhibitors, primary screen, cell lysate, luminescence; Heat shock protein HSP 90 (rabbit reticulocyte lysate; luciferase refolding); Rabbit reticulocyte lysate, luciferase refolding luminescence, 3 h; inhibition, % at 5.6 µM; 290,000 compounds, 0.91% hits;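 active = inhibition above the screen-wide mean plus 3 SD, computed separately per campaign, cut at about 16% in these data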;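 also: 0% = DMSO wells and 100% = 60 µM geldanamycin wells; inhibitors lower the luminescence because luciferase stays unfolded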
KKLEB cytotox – cytotoxicity in KKLEB CF airway cells, primary screen, cytotoxicity control for CF NF-kB inhibitor project, cell-based, uHTS, fluorescence assay plates; KKLEB CF airway cells viability, ATPlite luminescence, overnight; hits give low values; cells stimulated with P. aeruginosa culture filtrate; 360,000 compounds, 0.36% hits; activity change (cytotoxicity), % at 5 µM;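 active = corrected activity change at or below -50% at 5 µM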
LGR2 antag – inhibitors of bursicon-induced LGR2 CRE-luciferase signal, primary screen, cell-based, HEK293, CRE-luciferase reporter, bursicon stimulation; bursicon-stimulated, 4 h; 380,000 compounds, 0.35% hits; Drosophila bursicon receptor LGR2 (rickets); inhibition, % at 9.99 µM; AID 720647, 2013;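 active = drop in luminescence signal, shown as inhibition above about 50% in the replicate tests, limit read from the data, passing the limit was not always enough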;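 also: agonist challenge used bursicon conditioned medium at about half maximal strength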
CF NFkB inh – inhibitors of PAF-induced NF-kB signaling, primary screen, cell-based, GFP fluorescence, uHTS. 360,000 compounds, 0.86% hits. inhibition, % at 5 µM. KKLEB NF-kB-GFP reporter, GFP fluorescence overnight;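 active = at least 50% inhibition at 5 µM, scaled per plate between neutral and stimulator controls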;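 also: PAF is a Pseudomonas aeruginosa culture filtrate used as stimulus; plate controls were PAF-stimulated DMSO wells for no effect and unstimulated DMSO wells for full effect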
Mdm2 MdmX PPI – inhibitors of human Mdm2-MdmX association, primary screen, cell-based, luminescence, split luciferase, SaOS-2, uHTS; Protein Mdm4 (Homo sapiens) + E3 ubiquitin-protein ligase Mdm2 (Homo sapiens), …; SaOS-2 split-luciferase Mdm2/MdmX complementation; inhibition, % at 8 µM; 330,000 compounds, 3% hits;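 active = inhibition of at least 50% at 8 µM in the primary screen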
Target sequence (O15151 whole entry, looked up): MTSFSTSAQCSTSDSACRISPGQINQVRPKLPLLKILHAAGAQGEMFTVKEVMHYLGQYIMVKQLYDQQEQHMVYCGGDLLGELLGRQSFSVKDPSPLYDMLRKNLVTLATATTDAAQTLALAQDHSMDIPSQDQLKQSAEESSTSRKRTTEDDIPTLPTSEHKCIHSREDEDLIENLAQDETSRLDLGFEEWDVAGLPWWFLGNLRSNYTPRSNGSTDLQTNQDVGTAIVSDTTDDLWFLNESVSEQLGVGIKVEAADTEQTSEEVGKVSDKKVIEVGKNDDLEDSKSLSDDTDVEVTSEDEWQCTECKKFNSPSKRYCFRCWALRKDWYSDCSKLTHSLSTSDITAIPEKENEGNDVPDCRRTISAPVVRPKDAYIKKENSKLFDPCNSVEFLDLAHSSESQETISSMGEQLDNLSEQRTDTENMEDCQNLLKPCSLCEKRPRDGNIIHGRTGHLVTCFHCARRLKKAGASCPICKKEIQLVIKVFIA
Target sequence (Q00987 whole entry, looked up): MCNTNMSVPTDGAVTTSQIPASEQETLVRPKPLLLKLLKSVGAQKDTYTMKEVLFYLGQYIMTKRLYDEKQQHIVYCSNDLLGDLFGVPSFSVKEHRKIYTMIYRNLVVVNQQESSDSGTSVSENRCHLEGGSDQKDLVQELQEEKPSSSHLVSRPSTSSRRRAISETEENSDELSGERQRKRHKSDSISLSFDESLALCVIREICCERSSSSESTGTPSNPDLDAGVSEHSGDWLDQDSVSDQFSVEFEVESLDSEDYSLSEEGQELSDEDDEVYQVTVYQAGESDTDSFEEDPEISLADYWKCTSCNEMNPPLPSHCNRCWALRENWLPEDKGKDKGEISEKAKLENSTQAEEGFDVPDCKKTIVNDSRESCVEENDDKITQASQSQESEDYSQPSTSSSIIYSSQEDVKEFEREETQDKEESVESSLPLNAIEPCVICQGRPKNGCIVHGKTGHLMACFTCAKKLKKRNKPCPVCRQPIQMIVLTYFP
Peg3 promoter – Peg3 promoter-driven luciferase inhibitors, primary screen, cell-based, HeLa, luciferase luminescence. HeLa PEG-Prom luciferase reporter, overnight. inhibition, % at 20 µM. 360,000 compounds, 1.7% hits;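 active = inhibition of at least 50% at 20 µM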
Mdm2 MdmX conf – Mdm2-MdmX complex disruptors, retested hits, confirmation, luminescence, single concentration; shares compounds with Mdm2 MdmX PPI; Mdm2-MdmX binding, luminescent assay; 10,000 compounds, 55% hits; inhibition, % at 8 µM; in the data active = inhibition above about 40%
Full FLuc ctr – full-length luciferase signal inhibition, confirmation, counter-screen for Mdm2/MdmX interaction inhibitor project, cell-based, single concentration, SaOS-2; shares compounds with Mdm2 MdmX PPI; SaOS-2 full-length luciferase counterscreen, luminescence; inhibition, % at 8 µM; 6,200 compounds, 77% hits; AID 504607, 2011;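 active = mean inhibition at 8 µM reaching about 37%, which flags the compound as non-specific, limit read from the data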;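 also: p53-null SaOS-2 cells with luciferase driven by a doxycycline-inducible promoter; compound on cells about two nights before reading with doxycycline added after day one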
Numbers without * were called inactive; . = no result shown.

SMILES	HSP90 refold inh	KKLEB cytotox	LGR2 antag	CF NFkB inh	Mdm2 MdmX PPI	Peg3 promoter	Mdm2 MdmX conf	Full FLuc ctr
C=CCn1cc(CN2CCC(C(=O)Nc3ccc(Oc4cccnc4)cc3)CC2)c(C)n1	1.4	17.5	-6.8	-39.6	3.7	-12.1	.	.
O=C(N/N=C(\CC(=O)c1cccs1)C(F)(F)F)c1ccncc1	1.9	6.9	13.6	-12.1	65.8*	6.4	18.1	.
CCOc1ccc(-n2c(=O)c3c4c(sc3n(CC(=O)NCc3ccco3)c2=O)CCC4)cc1	-0.4	-6.4	.	1.9	72.8*	39.8	0.1	.
O=C(C[C@H]1CC[C@H](NC(=O)CCN2CCCCC2)[C@H](CO)O1)NCc1ccc(Cl)c(Cl)c1	.	.	-5.9	.	.	.	.	.
CCOC(=O)c1ccc(N=Nc2c(C)[nH]n(-c3ccccc3)c2=O)cc1	2.3	-0.1	14.0	-28.1	8.7	8.4	.	.
COc1cc2c(C#N)c(N3CCN(c4ccccc4OC)CC3)nc(N)c2c(N)n1	2.6	-26.5	.	24.8	74.5*	24.2	29.9	.
Cn1c(=O)n(C)c2cc(NC(=O)c3cc4ccccc4o3)ccc21	2.8	-11.2	.	-45.5	51.2*	-115.5	-9.8	.
O=C(Sc1cccc2cccnc12)c1ccc(F)cc1	5.0	.	23.5	.	92.6*	.	95.0*	14.7
CC(C)n1nc(C(=O)Oc2cccc(Cl)c2Cl)c2ccccc2c1=O	-0.8	-10.7	1.7	13.1	23.5	31.5	.	.
COc1ccccc1NC(=O)c1oc2ccccc2c1NC(=O)c1cc(OC)c(OC)c(OC)c1	0.9	-57.7*	-19.0	55.9*	70.5*	30.3	62.1*	54.0*
C[C@@H]1CCCCO[C@@H](CN(C)C(=O)c2ccccc2)[C@@H](C)CN([C@@H](C)CO)C(=O)c2cc(NS(=O)(=O)c3ccc(Cl)cc3)ccc2O1	.	.	1.6	.	.	.	.	.
CC(=O)c1c(C)[nH]c(C2=NNC(=NC(C)(C)C)SC2)c1C	0.6	-6.6	-43.2	4.5	-30.8	-255.2	.	.
O=C(Nc1ccc(Cl)cc1)c1nc[nH]c1C(=O)NCCN(CCNC(=O)c1[nH]cnc1C(=O)Nc1ccc(Cl)cc1)CCNC(=O)c1[nH]cnc1C(=O)Nc1ccc(Cl)cc1	.	-55.6*	.	70.9*	100.5*	100.9*	97.5*	55.7*
Cc1cc(-n2c(SCC(=O)NCc3cccs3)nc3n[nH]c(C)c3c2=N)ccc1Cl	2.4	-18.9	.	16.6	65.6*	20.4	12.3	.
COc1ccc(OC)c(S(=O)(=O)Nc2ccc(-c3ccc4nnc(C)n4n3)cc2)c1	.	-9.8	-14.3	-29.2	51.1*	17.4	61.0*	65.1*
Cc1ccc(NC(=O)Nc2ccc3c(c2)nc(C)n3C)cc1	6.5	3.3	-69.1	-13.9	-87.7	-149.7	.	.
O=C(C1CC1)N1c2ccccc2Sc2ccccc21	1.9	3.5	18.1	0.3	61.4*	39.2	55.4*	75.0*
COc1ccc2c3c(n(C)c2c1)[C@@H](CO)N(C(=O)Nc1ccccc1F)CC31CCN(C(=O)c2ccccc2)CC1	.	.	-31.7	.	.	.	.	.
C/C(=N\NC(=O)c1ccc(O)cc1)c1cccc(NC(=O)c2ccc(Cl)cc2)c1	.	-19.3	-13.2	-0.7	58.3*	-198.9	-2.6	.
Cc1cc2cc(CNC(=S)NCc3ccccc3)ccc2n1C	1.2	14.3	6.3	-20.7	8.5	26.4	.	.
COC(=O)[C@]1(C)N[C@H](c2ccc(-c3ccc(OC)cc3)cc2)[C@@H]2C(=O)N(C)C(=O)[C@@H]21	.	-5.2	16.4	-23.0	1.4	-9.6	.	.
Cc1ccc(O)c(NC(=O)c2cc3nc4c(c(C(F)(F)F)n3n2)CCc2ccccc2-4)c1	-0.8	-25.1	-5.1	34.4	80.4*	7.5	32.0	79.6*
CCOc1cc(/C=C/C(=O)Nc2ccc(C(=O)NCCN(CC)CC)cc2)ccc1OCC(C)C	8.4	-33.7	102.9*	12.9	94.3*	104.0*	28.1	.
O=C(C[C@@H]1C=C[C@@H](NS(=O)(=O)c2ccc(F)cc2)[C@@H](CO)O1)N1CCC(Cc2ccccc2)CC1	.	.	27.6	.	.	.	.	.
CCCn1ncc(CN2CCC(C(=O)Nc3cccc(-c4cccc(F)c4)c3)CC2)c1C	10.2	-8.0	14.5	-8.0	86.9*	60.1*	46.2*	71.1*
SMILES	HSP90 refold inh	KKLEB cytotox	LGR2 antag	CF NFkB inh	Mdm2 MdmX PPI	Peg3 promoter	Mdm2 MdmX conf	Full FLuc ctr
C[C@@]12C(=O)Nc3ccccc3C(=O)N1[C@H]1c3cc(Br)ccc3OC[C@@H]1[C@@H]2c1ccccc1	.	-11.2	8.1	22.0	63.4*	32.8	53.0*	30.8
COC(=O)C[C@H]1C[C@@H]2c3cc(NS(=O)(=O)c4ccccc4)ccc3O[C@@H]2[C@@H](CO)O1	.	.	2.2	.	.	.	.	.
CN1C(=O)c2cc(NC(=O)c3ccccc3Cl)ccc2OC[C@H]2O[C@H](CC(=O)O)CC[C@@H]21	.	.	8.9	.	.	.	.	.
CC(NC(=O)C1CCN(S(=O)(=O)c2ccccc2)CC1)c1ccccc1 (stereo unspecified)	3.4	15.4	-16.5	-4.9	11.5	6.7	.	.
CCOC(=O)c1cc2sccc2n1CC(=O)N1CCCc2ccccc21	5.9	13.5	-7.3	1.2	20.4	5.7	.	.
CN(C)c1ccc(Sc2nnc(NC(=O)Nc3ccc(Cl)cc3Cl)s2)cc1	-6.1	-1.3	16.5	-5.7	79.3*	27.3	1.1	.
COc1ccc2c(c1)C(=O)N1[C@H]3c4cc(Br)ccc4OC[C@@H]3[C@H](c3ccccc3)[C@]1(C)C(=O)N2	.	-16.0	.	38.4	64.5*	24.5	62.9*	37.4*
CCOc1ccc(C(=O)O/N=C(\N)c2ccccn2)cc1OCC	-1.9	-0.9	-42.6	-6.8	48.0	-140.8	.	.
O=C(O)c1ccc(NC(=O)c2ccc(Cl)cc2)c(NC(=O)c2ccc(Cl)cc2)c1	-7.1	2.0	-5.2	21.0	-0.4	15.4	.	.
CCOC(=O)c1c(NC(=O)/C=C/C(=O)O)sc(C)c1-c1ccc(C(C)(C)C)cc1	-1.5	-85.8*	29.9	65.7*	86.9*	28.8	79.8*	56.4*
C=C(C)C(=O)Oc1ccc(N=Nc2ccc(C)cc2)ccc1=O	.	-2.1	-28.5	3.0	.	-85.7	.	.
Cc1ccc(C(=O)CCS(=O)(=O)c2ccc(Cl)cc2)cc1	0.3	4.5	4.4	2.7	11.4	28.5	.	.
O=C(NCC1CCCO1)c1cc2c([nH]c3ccccc32)c(-c2cccc(Cl)c2)n1 (stereo unspecified)	1.9	1.0	.	-10.8	87.0*	52.6*	45.6*	60.3*

Bioassay records as filed in PubChem BioAssay.
